Data taken from article PMC5540273 (PLoS ONE, 2017).

Columns and labels:
Details in all cases: concentration: 1 μM, replicates: in singlicate; n = 1
[1] = tested on: RIPK4
[2] = tested on: RIPK5
[3] = tested on: ROCK1
[4] = tested on: ROCK2
[5] = tested on: ROS1
[6] = tested on: RPS6KA4(Kin.Dom.1-N-terminal)
[7] = tested on: RPS6KA4(Kin.Dom.2-C-terminal)
[8] = tested on: RPS6KA5(Kin.Dom.1-N-terminal)
[9] = tested on: RPS6KA5(Kin.Dom.2-C-terminal)
[10] = tested on: T1, RSK1(Kin.Dom.1-N-terminal)
T1 construct: gene RPS6KA1

[11] = tested on: T2, RSK1(Kin.Dom.2-C-terminal)
T2 construct: gene RPS6KA1

[12] = tested on: T3, RSK2(Kin.Dom.1-N-terminal)
T3 construct: gene RPS6KA3

[13] = tested on: T4, RSK2(Kin.Dom.2-C-terminal)
T4 construct: gene RPS6KA3

[14] = tested on: T5, RSK3(Kin.Dom.1-N-terminal)
T5 construct: gene RPS6KA2

[15] = tested on: T6, RSK3(Kin.Dom.2-C-terminal)
T6 construct: gene RPS6KA2

[16] = tested on: T7, RSK4(Kin.Dom.1-N-terminal)
T7 construct: gene RPS6KA6

[17] = tested on: T8, RSK4(Kin.Dom.2-C-terminal)
T8 construct: gene RPS6KA6

[18] = tested on: S6K1
[19] = tested on: SBK1
[20] = tested on: SGK2
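Note: KINOMEscan kinase panel screen.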

SMILES | %Inh [1] | %Inh [2] | %Inh [3] | %Inh [4] | %Inh [5] | %Inh [6] | %Inh [7] | %Inh [8] | %Inh [9] | %Inh [10] | %Inh [11] | %Inh [12] | %Inh [13] | %Inh [14] | %Inh [15] | %Inh [16] | %Inh [17] | %Inh [18] | %Inh [19] | %Inh [20]
COc1ccc(CSc2nnc(-c3ccc4c(c3)CCO4)o2)cc1 | 0% | 0% | 0% | 0% | 0% | 0% | 0% | 0% | 1% | 0% | 0% | 0% | 3% | 0% | 5% | 0% | 17% | 0% | 0% | 0%
FC(F)(F)c1ccccc1-c1cc(-c2c[nH]nc2-c2ccccn2)ccn1 [GW679396] | 0% | 0% | 9% | 14% | 6% | 18% | 0% | 24% | 0% | 6% | 13% | 0% | 0% | 6% | 0% | 0% | 22% | 0% | 13% | 0%
O=C(Nc1n[nH]c2nc(-c3cccs3)c(Br)cc12)C1CCCC1 [SB-743341] | 0% | 34% | 0% | 0% | 21% | 4% | 25% | 4% | 7% | 0% | 0% | 15% | 0% | 0% | 0% | 26% | 0% | 2% | 0% | 0%
Cc1ccc(NC(=O)Nc2ccc(Cl)cc2)cc1-c1ccc(C(=O)Nc2ccncc2)cc1 [GSK1398472] | 28% | 6% | 4% | 0% | 0% | 7% | 0% | 17% | 0% | 27% | 0% | 2% | 6% | 15% | 0% | 0% | 20% | 8% | 19% | 8%
CN1c2ccc(-c3ccc(C(N)=O)cc3)cc2-c2[nH]ncc2S1(=O)=O | 0% | 0% | 0% | 11% | 0% | 17% | 26% | 0% | 0% | 0% | 47% | 17% | 35% | 0% | 41% | 0% | 38% | 0% | 0% | 8%
CNc1nc(-c2ccc3c(N)n[nH]c3c2)cc(N2C[C@@H](C(=O)NC3CCCCC3)OC[C@H]2C)n1 [GSK2375584] | 11% | 1% | 23% | 26% | 19% | 16% | 0% | 25% | 24% | 11% | 19% | 0% | 14% | 9% | 6% | 0% | 20% | 10% | 0% | 0%
O=C1NC(=O)C(c2ccc(Cl)cc2)=C1Nc1ccc(O)cc1 [SB-340867] | 0% | 0% | 0% | 0% | 0% | 0% | 0% | 0% | 0% | 9% | 0% | 13% | 0% | 0% | 0% | 0% | 0% | 0% | 0% | 0%
Cc1ccccc1-c1cc(-c2c[nH]nc2-c2ccccn2)ccn1 [GW680061] | 0% | 0% | 0% | 3% | 0% | 5% | 0% | 4% | 0% | 5% | 14% | 10% | 15% | 2% | 0% | 0% | 22% | 2% | 0% | 0%
COc1cc2ncnc(Nc3cccc(Br)c3)c2cc1OC.Cl [GI230329] | 5% | 8% | 37% | 33% | 28% | 8% | 0% | 0% | 2% | 0% | 11% | 11% | 5% | 0% | 0% | 0% | 15% | 0% | 16% | 2%
COc1ccc(CSc2nnc(-c3ccc4ncsc4c3)o2)cc1C(F)(F)F | 0% | 0% | 11% | 0% | 0% | 0% | 5% | 17% | 10% | 0% | 0% | 0% | 0% | 0% | 0% | 0% | 9% | 0% | 0% | 0%
CC(=O)c1c(C)c2cnc(Nc3ccn(C)n3)nc2n(C2CCCC2)c1=O | 0% | 0% | 0% | 0% | 4% | 0% | 0% | 0% | 3% | 0% | 4% | 0% | 0% | 0% | 0% | 0% | 0% | 0% | 0% | 0%
COc1ccc(-c2coc3ccc(-c4nnc(C)o4)cc23)cc1 | 0% | 0% | 0% | 0% | 0% | 13% | 0% | 4% | 4% | 0% | 4% | 0% | 0% | 0% | 8% | 22% | 15% | 0% | 0% | 0%
CCCCc1nn2ncccc2c1-c1ccnc(NC2CC2)n1 [GW684374] | 7% | 5% | 0% | 0% | 8% | 0% | 0% | 0% | 11% | 7% | 28% | 26% | 0% | 0% | 0% | 0% | 32% | 0% | 0% | 0%
CCc1ccc(-c2ccc3c(c2)-c2n[nH]cc2S(=O)(=O)N3C)cc1 | 0% | 0% | 0% | 0% | 0% | 2% | 0% | 0% | 0% | 0% | 30% | 7% | 52% | 5% | 17% | 1% | 20% | 0% | 0% | 0%
CS(=O)(=O)Cc1ccc(Nc2nccc(-c3c(-c4cccc(NC(=O)C5CCCCC5)c4)nn4ncccc34)n2)cc1 [GSK350559] | 44% | 39% | 37% | 21% | 21% | 0% | 35% | 0% | 16% | 11% | 33% | 13% | 11% | 12% | 0% | 17% | 9% | 24% | 34% | 40%
Cc1c(Cn2c(C)c(C)n3c(=O)cc(N4CCOCC4)nc23)cccc1C(F)(F)F [GSK2328680] | 0% | 67% | 11% | 10% | 19% | 1% | 0% | 16% | 0% | 0% | 0% | 0% | 2% | 7% | 0% | 0% | 5% | 0% | 22% | 0%
Cc1ccc(-c2nc(Nc3ccncc3)c3ccccc3n2)s1 [GSK189015] | 20% | 6% | 0% | 0% | 0% | 18% | 0% | 23% | 0% | 0% | 18% | 7% | 21% | 3% | 12% | 0% | 28% | 0% | 4% | 4%
Cc1cccc2c(-c3ccncn3)c(-c3ccc(F)cc3)nn12 [GW515532] | 8% | 0% | 3% | 13% | 0% | 0% | 0% | 21% | 0% | 0% | 50% | 9% | 8% | 6% | 19% | 0% | 87% | 1% | 9% | 14%
Cc1ccc(NC(=O)Nc2ccccc2)cc1-c1ccc(C(=O)Nc2ccncc2)cc1 [GSK1398471] | 1% | 0% | 0% | 0% | 0% | 3% | 0% | 13% | 0% | 15% | 10% | 0% | 1% | 3% | 7% | 0% | 6% | 0% | 5% | 0%
COc1ccc(Nc2nccc(NCCNC(=O)Nc3cc(C)ccc3C)n2)cc1 [GSK1379899] | 6% | 0% | 6% | 14% | 5% | 8% | 0% | 49% | 0% | 0% | 0% | 4% | 9% | 0% | 0% | 0% | 0% | 0% | 0% | 0%
CS(=O)(=O)CCNCc1nc(-c2ccc3ncnc(Nc4ccc5c(cnn5Cc5ccccc5)c4)c3c2)cs1.Cl.Cl [GW569716] | 3% | 0% | 47% | 33% | 0% | 23% | 0% | 9% | 7% | 8% | 0% | 0% | 0% | 0% | 4% | 0% | 5% | 5% | 0% | 7%
